Screens as filed in PubChem BioAssay.
Rows were chosen to be rich in hits. Some 14% of all compounds tested hit in one or more screens of this group.
HADH2 inh: qHTS Assay for Inhibitors of HADH2 (Hydroxyacyl-Coenzyme A Dehydrogenase, Type II); 3-hydroxyacyl-CoA dehydrogenase type-2 (Homo sapiens), Q99714; recombinant HADH2, NADH fluorescence, beta-hydroxybutyryl-CoA; Potency, µM (doses to about 57.1 µM), for inactives: top-dose activity change, negative = inhibition, most hits filed as inhibitors; hit rate 3.4% among 73,000; note: potency is the fitted concentration of half-maximal effect; % is set by controls: 0 for no effect and ±100 for the full control effect; nearly all actives have a fitted effect of over 60% in size
Target sequence (Q99714 whole entry, looked up, one chain of several): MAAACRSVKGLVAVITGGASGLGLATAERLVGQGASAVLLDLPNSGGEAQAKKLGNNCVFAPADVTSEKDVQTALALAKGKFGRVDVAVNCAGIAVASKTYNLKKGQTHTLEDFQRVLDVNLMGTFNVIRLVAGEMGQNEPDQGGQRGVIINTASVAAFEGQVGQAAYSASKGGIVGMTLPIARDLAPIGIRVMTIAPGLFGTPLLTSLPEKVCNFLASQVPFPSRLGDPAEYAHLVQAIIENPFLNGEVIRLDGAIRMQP
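20 nM HADH2 + cpd, 15 min RT; add 1 mM NAD+/90 uM beta-hydroxybutyryl-CoA; kinetic fluorescence 360/450 nm, 4 min. Tris-HCl pH 9.0, 0.01% Tween-20.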
HSD17B inh: qHTS Assay for Inhibitors of HSD17B4, hydroxysteroid (17-beta) dehydrogenase 4 | Potency, µM (series often up to 57.1 µM), for inactives: top-dose activity change, negative = inhibition, hits mostly inhibitors | recombinant HSD17B10, NADH fluorescence kinetic | hit rate 7.6% among 75,000;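 note: the protocol describes HADH2 (HSD17B10) and not the HSD17B4 of the title; potency is the fitted concentration of half-maximal effect; % is set by controls: 0 for no effect and ±100 for the full control effect; nearly all actives have a fitted effect of over 70% in size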
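Enzyme plus compound, 15 min room temperature; substrate mix added (NAD+ 1 mM, beta-hydroxybutyryl-CoA 90 uM final); plates read kinetically for NADH fluorescence. HADH2 was His-tagged, E. coli-derived, 20 nM.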
A350 autofl: qHTS Assay for Spectroscopic Profiling in A350 Spectral Region | Compound autofluorescence, 340/450 nm, Alexa 350 dye-equivalents; active compounds read high | hit rate 11% among 59,000 | max dye-equivalent concentration, M; in the data active = max dye-equivalent concentration above about 10 nM; inconclusive = mostly about 1.1 nM to 9.6 nM
AID923: qHTS Assay for Allosteric/Competitive Inhibitors of Caspase-1: Spectroscopic Profiling in AFC Spectral Region. compound fluorescence, AFC spectral region (405/520 nm). hit rate 1.1% among 75,000. AID 923, 2007. Potency, µM (titrated, usually from 57.5 µM), for the others: at the highest dose fluorescence increase, most hits filed as activators; note: potency is the fitted concentration of half-maximal effect; 0% is about no effect
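Baseline compound fluorescence (AFC region, 405 nm ex/520 nm em) taken from the intercept of kinetic reads with 50 nM caspase-1 and 5 uM Ac-WEHD-AFC; normalized to an on-plate AFC standard curve; compounds titrated up to 57 uM.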
4MU fluor: qHTS Assay for Spectroscopic Profiling in 4-MU Spectral Region. compound autofluorescence, 340/450 nm, 4-MU equivalents; active compounds read high. max dye-equivalent concentration, M. hit rate 11% among 59,000; in the data active = max dye-equivalent concentration above about 10 nM; inconclusive = mostly about 1.1 nM to 9.6 nM
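Compounds in 100 mM Tris, pH 8.0, sat 15 min at room temperature before fluorescence was read at 340 nm excitation/450 nm emission; a per-plate six-point 4-MU standard curve converted signals to dye-equivalent concentration at each compound concentration.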
CRE Fsk mod: Cell signaling CRE-BLA (Fsk stim) | Potency, µM (titrated, usually from 38.2 µM), for inactives: top-dose activity change, negative = inhibition, most hits filed as activators | AID 662, 2007 | hit rate 2.5% among 71,000 | CHO CRE-bla reporter (cAMP response element driving beta-lactamase), forskolin EC10, beta-lactamase ratio; active = well fitted activation curve with a large enough effect in the signal ratio, with a control signal flat, not every such curve was filed as active; inconclusive = small, poorly fitted or top-dose-only effect, or effect the other way, or a change in a side signal; the % refers to the signal ratio; note: potency is the fitted concentration of half-maximal effect; % of control where 0% means no effect
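CRE-bla CHO cells stimulated with EC10 NKH 477 (water-soluble forskolin) and compound titrations, 3 h at 37C; beta-lactamase read with CCF4 after 2 h at room temperature. Activity from 460/530 nm emission ratio, AC50 values for positive or negative modulation.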
CHO tox 24h: Cell Viability - CRE-beta lactamase CHO cell - 24 hr assay; shares compounds with CRE Fsk mod; CRE-bla CHO viability, ATP luminescence, 24 h; activity, negative = viability loss, % at 46.1 µM; 120 tested, under 10 active; AID 905, 2007
CHO via 40h: Cell Viability - CRE-beta lactamase CHO cell - 40 hr assay | shares compounds with CRE Fsk mod | CRE-bla CHO viability, ATP luminescence, 40 h | Potency, µM, for inactives: max response, actives largely listed as inhibitors | 120 tested, under 10 active | AID 906, 2007
CREB luc CRC: Confirmation Concentration-Response Assay for Cell signaling CRE-BLA (Fsk stim) - HEK293 CREB Luciferase | AID 907, 2007 | Potency, µM (titrated, usually from 38.3 µM), inactives show top-dose activity, positive = activation, hits mostly activators | hit rate 80% among 120 | shares compounds with CRE Fsk mod | HEK293 CRE-luc2P, NKH477 EC10 potentiation, luminescence, 4 h
An asterisk follows results filed as active; [ ] = another dose, or the depositor's remark. Unless noted, calls come from the whole dose curve; as a rule, active = well fitted curve in the direction sought with a large enough effect; inconclusive = small, poorly fitted or top-dose-only effect, or another doubt; inactive = no such curve, though single readings can be large; an effect the other way counts as inactive or inconclusive.

What do the screens show for `O=S(=O)(c1ccc2c(c1)OCCO2)N1CCC(O)(c2ccc(Cl)cc2)CC1`?
HADH2 inh: 3%; HSD17B inh: 22%; A350 autofl: inactive; AID923: 2%; 4MU fluor: inactive; CRE Fsk mod: 1%; CHO tox 24h: -2; CHO via 40h: -6%; CREB luc CRC: inconclusive

How did O=C1/C(=C/c2ccccc2)Oc2ccccc21 do in these assays?
HADH2 inh: -4%[11.4 µM]; HSD17B inh: 3%[11.4 µM]; AID923: -1%[11.5 µM]

How did COC(=O)c1ccc(CSc2ccc3nnc(-c4ccc(OC)c(OC)c4)n3n2)o1 do in these assays?
HADH2 inh: -7%; HSD17B inh: inconclusive; A350 autofl: inactive; AID923: -1%; 4MU fluor: inactive; CRE Fsk mod: 1.6µM*; CHO tox 24h: -20; CHO via 40h: -28%; CREB luc CRC: 2µM*

How did O=C(CSc1ncnc2c1oc1ccccc12)c1cccs1 do in these assays?
HADH2 inh: 10%; HSD17B inh: 2%; A350 autofl: inactive; AID923: 3%; 4MU fluor: inactive; CRE Fsk mod: inconclusive; CHO tox 24h: -4; CHO via 40h: -11%; CREB luc CRC: 1.3µM*

Results for O=C(c1csnn1)N1CCC2(CCCN(C(c3ccccc3)c3ccccc3)C2)CC1 ?
HADH2 inh: -2%; HSD17B inh: -12%; A350 autofl: inactive; AID923: 0%; 4MU fluor: inactive; CRE Fsk mod: 22%

Results for CCOc1ccc(C2c3c(oc4ccccc4c3=O)C(=O)N2c2ccc(C)cn2)cc1OC (stereo unspecified) ?
HADH2 inh: -5%; HSD17B inh: 0%; AID923: 1%; CRE Fsk mod: 2µM*; CHO tox 24h: -9; CHO via 40h: -27%; CREB luc CRC: 10µM*

What do the screens show for `N#Cc1cccc(NC(=O)N2CCC3(CC2)CCN(C(=O)c2csnn2)CC3)c1`?
HADH2 inh: 9%; HSD17B inh: -1%; A350 autofl: inactive; AID923: 3%; 4MU fluor: inactive; CRE Fsk mod: inconclusive

How did CSc1nnc2c3ccccc3n(CCc3ccccc3)c2n1 do in these assays?
HADH2 inh: -3%[11.4 µM]; HSD17B inh: -27%; AID923: 1%; CRE Fsk mod: 0.016µM*; CHO tox 24h: inconclusive; CHO via 40h: inconclusive; CREB luc CRC: 3.2µM*

What do the screens show for `Cc1cccc(NC(=O)c2cnc3sccn3c2=O)c1C`?
HADH2 inh: -16%; HSD17B inh: inconclusive; AID923: 1%; CRE Fsk mod: -5%
